In PubChem BioAssay (EPA / NIEHS):
Records with an inconclusive call do not appear. Active and inactive are the calls of the source. Rule for the calls, unless noted: active = hit-call score of the fitted dose curve at least 0.9, where 1 is the maximum; inactive = score below 0.9.

How the values were obtained:
[1] = target: Nuclear respiratory factor 1 (Homo sapiens) (UniProt Q16656); test: ATG_NRF1_CIS: Attagene CIS-FACTORIAL HepG2 Assay for human Nuclear Respiratory Factor 1 (NRF1) Orphan Gene (AID 2282987); conditions: HepG2 NRF1 cis-element reporter, Attagene multiplex; actives raise or lower the signal
Nuclear respiratory factor 1 (Homo sapiens), sequence (Q16656 whole entry, looked up, the tested form may be a part): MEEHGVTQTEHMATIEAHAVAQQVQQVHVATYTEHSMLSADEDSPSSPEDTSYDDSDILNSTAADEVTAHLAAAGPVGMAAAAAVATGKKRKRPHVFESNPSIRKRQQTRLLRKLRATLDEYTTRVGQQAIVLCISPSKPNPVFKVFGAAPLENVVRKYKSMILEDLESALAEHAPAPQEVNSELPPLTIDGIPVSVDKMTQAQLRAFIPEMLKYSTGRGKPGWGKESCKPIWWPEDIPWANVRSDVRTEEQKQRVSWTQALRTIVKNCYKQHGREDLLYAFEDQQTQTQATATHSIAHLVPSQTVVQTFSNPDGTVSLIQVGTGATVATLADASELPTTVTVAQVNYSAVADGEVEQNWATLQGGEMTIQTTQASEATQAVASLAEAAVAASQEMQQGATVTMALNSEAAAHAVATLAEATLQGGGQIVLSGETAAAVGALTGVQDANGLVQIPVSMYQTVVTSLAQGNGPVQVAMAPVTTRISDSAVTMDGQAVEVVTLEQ
Outline: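 Cells (HepG2, transient MRTU transfection) are exposed to compound for 24 h, then RNA isolated and reporter mRNA amplified and fluorescently labelled. Fragments are separated by capillary electrophoresis; signal change is fitted bidirectionally relative to DMSO.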

[2] = ATG_NFI_CIS: Attagene CIS-FACTORIAL HepG2 Assay for human Nuclear Factor I (NFI) (AID 2282989); conditions: HepG2 cis-regulatory reporter, NFI response element transcription; actives raise or lower the signal
Outline: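 Transient MRTU transfection of HepG2 → 24 h chemical dosing → total RNA, oligo(dT) RT → PCR, 6-FAM primer extension, HpaI cut → capillary electrophoresis. Endpoint fitted bidirectionally relative to DMSO.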

[3] = target: Myc proto-oncogene protein (Homo sapiens) (UniProt P01106); test: ATG_Myc_CIS: Attagene CIS-FACTORIAL HepG2 Assay for human Myelocytomatosis (Myc) Proto-Oncogene Transcription Factor (AID 2282990); conditions: HepG2, Attagene cis-reporter transcription factor activity; actives raise or lower the signal
Myc proto-oncogene protein (Homo sapiens), sequence (P01106 whole entry, looked up, the tested form may be a part): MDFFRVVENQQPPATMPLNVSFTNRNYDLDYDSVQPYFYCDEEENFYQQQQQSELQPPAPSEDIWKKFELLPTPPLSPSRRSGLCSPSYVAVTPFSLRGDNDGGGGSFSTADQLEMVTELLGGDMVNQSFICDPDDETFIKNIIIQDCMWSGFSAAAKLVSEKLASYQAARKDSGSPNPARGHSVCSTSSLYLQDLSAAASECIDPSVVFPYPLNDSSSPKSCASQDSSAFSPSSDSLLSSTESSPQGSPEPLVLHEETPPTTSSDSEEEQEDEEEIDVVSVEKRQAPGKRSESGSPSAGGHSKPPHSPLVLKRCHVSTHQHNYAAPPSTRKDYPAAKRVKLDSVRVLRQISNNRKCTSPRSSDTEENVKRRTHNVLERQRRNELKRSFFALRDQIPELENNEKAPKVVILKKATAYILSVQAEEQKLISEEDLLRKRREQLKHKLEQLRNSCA
Outline: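 Fluorescence intensity of reporter-specific cDNA fragments, separated by capillary electrophoresis, gives the signal. Transfected HepG2 cells carrying cis-promoter reporter constructs are incubated with compound for 24 h; DMSO serves as baseline.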

[4] = ATG_NF_kB_CIS: Attagene CIS-FACTORIAL HepG2 Assay for human Nuclear Factor Kappa B (NF-kB) (AID 2282991); conditions: HepG2 Attagene cis-factorial NF-kB reporter mRNA; actives raise or lower the signal
Outline: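 Measures mRNA induction of an NF-kB-responsive cis-element reporter in HepG2 cells transfected with multiple reporter units, sampled 24 h post-dosing; quantified by fluorescence after RT-PCR and capillary electrophoresis, fitted for activation or inhibition against DMSO.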

[5] = ATG_NRF2_ARE_CIS: Attagene CIS-FACTORIAL HepG2 Assay for human Nuclear Factor Erythroid 2 Related Factor 2 (NFR2) response to Antioxidant Response Elements (ARE) (AID 2282992); conditions: HepG2 Attagene ARE/NRF2 reporter, transcription factor activity; actives raise or lower the signal;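 for AC50: reporter mRNA level measured by RT-PCR and capillary electrophoresis fluorescence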
Outline: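 Fluorescence intensity of reporter-specific cDNA fragments, separated by capillary electrophoresis, reflects mRNA induction in transfected HepG2 cells at 24 h. Activity is fitted bidirectionally, DMSO serving as baseline.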

[6] = ATG_Oct_MLP_CIS: Attagene CIS-FACTORIAL HepG2 Assay for human Octamer-Binding Transcription Factor (Oct) (AID 2282993); conditions: HepG2 Attagene cis-factorial Oct reporter, mRNA; actives raise or lower the signal
Outline: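 Transient MRTU transfection of HepG2 → 24 h compound treatment → RNA isolation, reverse transcription, PCR → 6-FAM primer extension, HpaI digest → capillary electrophoresis. Activity fitted both directions against DMSO.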

[7] = target: Cellular tumor antigen p53 (Homo sapiens) (UniProt P04637); test: ATG_p53_CIS: Attagene CIS-FACTORIAL HepG2 Assay for human p53 Transcription Factor (AID 2282994); conditions: HepG2 p53 cis-element reporter, Attagene mRNA; actives raise or lower the signal
Cellular tumor antigen p53 (Homo sapiens), sequence (P04637 whole entry, looked up): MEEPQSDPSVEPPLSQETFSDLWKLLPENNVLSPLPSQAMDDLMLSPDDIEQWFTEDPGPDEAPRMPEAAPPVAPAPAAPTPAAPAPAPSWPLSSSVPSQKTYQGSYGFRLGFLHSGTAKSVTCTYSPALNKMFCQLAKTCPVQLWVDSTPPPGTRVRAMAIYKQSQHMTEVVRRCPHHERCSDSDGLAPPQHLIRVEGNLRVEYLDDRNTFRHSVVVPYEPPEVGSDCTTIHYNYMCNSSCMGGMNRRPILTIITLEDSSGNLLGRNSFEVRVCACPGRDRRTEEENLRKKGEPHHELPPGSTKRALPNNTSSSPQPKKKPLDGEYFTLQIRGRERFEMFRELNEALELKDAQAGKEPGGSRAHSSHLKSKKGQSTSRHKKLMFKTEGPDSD
Outline: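 Transiently transfected HepG2 (multiple cis reporter transcription units); exposure 24 h; reporter RNA via RT-PCR, 6-FAM extension, 2 h HpaI digest at 37 C, CE detection; DMSO baseline.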

[8] = BSK_3C_TissueFactor: BioMAP Diversity Plus: 3C Assay for Tissue Factor Biomarker Activity (AID 2282997); conditions: BioMAP 3C HUVEC, tissue factor biomarker readout; actives raise or lower the signal
Outline: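 Cells used were primary human umbilical vein endothelial cells. They were dosed with chemical, and after 24 h Tissue Factor was quantified by ELISA. Curves were fitted bidirectionally with DMSO as baseline.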

[9] = BSK_3C_uPAR: BioMAP Diversity Plus: 3C Assay for Urokinase-type plasminogen activator receptor (uPAR) Biomarker Activity (AID 2282998); conditions: BioMAP 3C HUVEC, uPAR biomarker ELISA; actives raise or lower the signal
Outline: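 ELISA readout of uPAR on human vascular endothelium (umbilical vein primary cells), taken 24 h after chemical dosing. Increases and decreases are both fitted relative to DMSO vehicle.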

[10] = BSK_3C_VCAM1: BioMAP Diversity Plus: 3C Assay for Vascular cell adhesion molecule 1 (VCAM1) Biomarker Activity (AID 2282999); conditions: BioMAP 3C HUVEC, VCAM1 ELISA, cytokine-stimulated; actives raise or lower the signal
Outline: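 HUVEC primary cells, 24 h compound exposure; VCAM-1 by ELISA; gain/loss of signal fitted bidirectionally vs DMSO baseline.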

[11] = BSK_4H_Eotaxin3: BioMAP Diversity Plus: 4H Assay for Eotaxin 3 Biomarker Activity (AID 2283000); conditions: primary human endothelial cells (HUVEC); actives raise or lower the signal;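 note: CCL26 protein level quantified by ELISA in parallel with SRB cytotoxicity check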
Outline: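 Endothelial primary cells (human umbilical vein) exposed to compound for 24 h. ELISA detection of Eotaxin-3.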

[12] = target: human Peroxisome Proliferator-activated Receptor alpha (PPARa), PPARA (gene 5465) (UniProt Q07869); test: ATG_PPARa_TRANS: Attagene TRANS-FACTORIAL HepG2 Assay for human Peroxisome Proliferator-activated Receptor alpha (PPARa) (AID 2283001; active = hit-call score of the fitted dose curve at least 0.9, where 1 is the maximum;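 for AC50: potency for gain of reporter signal over DMSO so agonist or activator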)
human Peroxisome Proliferator-activated Receptor alpha (PPARa), PPARA (gene 5465), sequence (Q07869 whole entry, looked up, the tested form may be a part): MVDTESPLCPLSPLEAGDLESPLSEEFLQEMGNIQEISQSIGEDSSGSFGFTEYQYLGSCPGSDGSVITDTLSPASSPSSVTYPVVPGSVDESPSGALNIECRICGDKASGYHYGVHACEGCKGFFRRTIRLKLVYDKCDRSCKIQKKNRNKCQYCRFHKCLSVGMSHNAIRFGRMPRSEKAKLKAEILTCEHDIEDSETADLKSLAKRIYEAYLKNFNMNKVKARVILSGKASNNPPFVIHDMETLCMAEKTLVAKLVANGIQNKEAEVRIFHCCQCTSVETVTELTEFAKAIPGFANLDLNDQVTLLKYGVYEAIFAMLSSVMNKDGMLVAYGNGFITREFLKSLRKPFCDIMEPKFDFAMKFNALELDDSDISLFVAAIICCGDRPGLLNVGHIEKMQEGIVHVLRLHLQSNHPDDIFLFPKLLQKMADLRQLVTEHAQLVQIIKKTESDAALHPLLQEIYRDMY
Outline: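 Transient HepG2 transfection, GAL4-UAS reporters, NR-Gal4 chimeras; 24 h compound exposure. Readout: reporter transcripts by RT-PCR, 6-FAM primer extension, HpaI digest, capillary electrophoresis. Positive direction vs DMSO baseline.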

[13] = target: human Peroxisome Proliferator-activated Receptor delta (PPARd), PPARD (gene 5467) (UniProt Q03181); test: ATG_PPARd_TRANS: Attagene TRANS-FACTORIAL HepG2 Assay for human Peroxisome Proliferator-activated Receptor delta (PPARd) (AID 2283002; active = hit-call score of the fitted dose curve at least 0.9, where 1 is the maximum)
human Peroxisome Proliferator-activated Receptor delta (PPARd), PPARD (gene 5467), sequence (Q03181 whole entry, looked up, the tested form may be a part): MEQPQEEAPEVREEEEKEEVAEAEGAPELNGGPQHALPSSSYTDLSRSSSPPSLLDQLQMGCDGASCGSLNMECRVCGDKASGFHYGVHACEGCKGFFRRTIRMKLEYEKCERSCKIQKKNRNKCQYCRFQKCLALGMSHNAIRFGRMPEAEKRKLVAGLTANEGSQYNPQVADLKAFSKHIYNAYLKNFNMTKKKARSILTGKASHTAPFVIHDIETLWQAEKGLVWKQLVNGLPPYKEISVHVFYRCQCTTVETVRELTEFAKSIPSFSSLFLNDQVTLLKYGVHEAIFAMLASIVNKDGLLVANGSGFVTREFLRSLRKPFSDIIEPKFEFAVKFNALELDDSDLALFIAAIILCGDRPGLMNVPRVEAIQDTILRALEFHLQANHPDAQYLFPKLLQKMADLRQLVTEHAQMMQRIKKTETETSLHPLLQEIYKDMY
Outline: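 Fluorescence from capillary electrophoresis of labelled RT-PCR reporter fragments gives the signal; DMSO sets baseline. Cells: HepG2 transiently carrying GAL4-UAS reporter units plus chimeric nuclear receptor-Gal4 proteins, exposed to chemicals for 24 h.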

[14] = read-out: Intercellular Adhesion Molecule 1 (ICAM1), ICAM1 (gene 3383); test: BSK_3C_ICAM1: BioMAP Diversity Plus: 3C Assay for Intercellular Adhesion Molecule 1 (ICAM1) Biomarker Activity (AID 2283003); conditions: primary human endothelial cells (HUVEC); actives raise or lower the signal
Outline: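 ELISA read-out of ICAM-1; HUVEC (primary human), 3C system, 24 h post-dosing; bidirectional fit vs DMSO baseline.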

[15] = BSK_3C_Proliferation: Cell Proliferation Assessment in the BioMAP Diversity Plus: 3C Assay (AID 2283006); conditions: primary human endothelial cells (HUVEC)
Outline: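 HUVEC, sub-confluent; 48 h chemical exposure; 10% TCA fix, 0.1% SRB stain, A560 total protein. Gain or loss of signal fitted both directions vs DMSO control.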

[16] = target: Peroxisome proliferator-activated receptor gamma (Homo sapiens) (UniProt P37231); test: ATG_PPARg_TRANS: Attagene TRANS-FACTORIAL HepG2 Assay for human Peroxisome Proliferator-activated Receptor-gamma (PPARg) (AID 2283007; active = hit-call score of the fitted dose curve at least 0.9, where 1 is the maximum)
Peroxisome proliferator-activated receptor gamma (Homo sapiens), sequence (P37231 whole entry, looked up, the tested form may be a part): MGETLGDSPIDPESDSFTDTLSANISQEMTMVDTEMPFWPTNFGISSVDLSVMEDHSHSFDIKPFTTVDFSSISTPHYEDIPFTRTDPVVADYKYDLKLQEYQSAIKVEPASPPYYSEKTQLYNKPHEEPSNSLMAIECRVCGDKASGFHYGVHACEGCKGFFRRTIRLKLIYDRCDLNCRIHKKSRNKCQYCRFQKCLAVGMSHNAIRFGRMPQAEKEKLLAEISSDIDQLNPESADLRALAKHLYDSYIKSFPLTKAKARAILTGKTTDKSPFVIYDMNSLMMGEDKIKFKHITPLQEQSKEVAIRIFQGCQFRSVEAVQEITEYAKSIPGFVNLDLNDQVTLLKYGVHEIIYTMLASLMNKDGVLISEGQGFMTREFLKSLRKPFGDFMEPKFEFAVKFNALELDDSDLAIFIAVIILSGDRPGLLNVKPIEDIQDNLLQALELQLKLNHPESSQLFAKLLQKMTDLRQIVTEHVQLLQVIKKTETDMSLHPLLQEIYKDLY
Outline: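 Gain-of-signal endpoint relative to DMSO, derived from reporter mRNA levels quantified by RT-PCR and capillary electrophoresis. Cells were HepG2 transiently expressing a chimeric NR-Gal4 construct with GAL4-UAS reporters, exposed to chemicals for 24 h.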

[17] = target: Nuclear receptor subfamily 1 group I member 2 (Homo sapiens) (UniProt O75469); test: ATG_PXR_TRANS: Attagene TRANS-FACTORIAL HepG2 Assay for human Pregnane X Receptor (PXR) (AID 2283008; active = hit-call score of the fitted dose curve at least 0.9, where 1 is the maximum)
Nuclear receptor subfamily 1 group I member 2 (Homo sapiens), sequence (O75469 whole entry, looked up, the tested form may be a part): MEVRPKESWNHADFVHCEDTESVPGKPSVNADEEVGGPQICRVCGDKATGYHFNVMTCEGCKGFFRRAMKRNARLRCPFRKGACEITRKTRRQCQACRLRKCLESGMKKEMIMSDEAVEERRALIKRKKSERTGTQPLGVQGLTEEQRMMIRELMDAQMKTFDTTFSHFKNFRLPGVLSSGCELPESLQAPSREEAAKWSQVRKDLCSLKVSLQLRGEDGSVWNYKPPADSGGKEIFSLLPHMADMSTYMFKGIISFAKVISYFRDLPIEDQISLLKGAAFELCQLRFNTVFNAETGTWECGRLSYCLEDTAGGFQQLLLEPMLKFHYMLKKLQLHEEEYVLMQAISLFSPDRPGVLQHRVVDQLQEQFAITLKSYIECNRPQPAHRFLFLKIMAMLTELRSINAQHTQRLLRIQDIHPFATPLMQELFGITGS
Outline: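 Transient HepG2 transfectants carrying multiplexed reporter transcription units; PXR activity read through a Gal4 chimera. 24 h exposure. RT-PCR/CE fluorescence; upward curve fit referenced to DMSO.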

[18] = target: Retinoic acid receptor alpha (Homo sapiens) (UniProt P10276); test: ATG_RARa_TRANS: Attagene TRANS-FACTORIAL HepG2 Assay for human Retinoic Acid Receptor alpha (RARa) (AID 2283005; active = hit-call score of the fitted dose curve at least 0.9, where 1 is the maximum)
Retinoic acid receptor alpha (Homo sapiens), sequence (P10276 whole entry, looked up, the tested form may be a part): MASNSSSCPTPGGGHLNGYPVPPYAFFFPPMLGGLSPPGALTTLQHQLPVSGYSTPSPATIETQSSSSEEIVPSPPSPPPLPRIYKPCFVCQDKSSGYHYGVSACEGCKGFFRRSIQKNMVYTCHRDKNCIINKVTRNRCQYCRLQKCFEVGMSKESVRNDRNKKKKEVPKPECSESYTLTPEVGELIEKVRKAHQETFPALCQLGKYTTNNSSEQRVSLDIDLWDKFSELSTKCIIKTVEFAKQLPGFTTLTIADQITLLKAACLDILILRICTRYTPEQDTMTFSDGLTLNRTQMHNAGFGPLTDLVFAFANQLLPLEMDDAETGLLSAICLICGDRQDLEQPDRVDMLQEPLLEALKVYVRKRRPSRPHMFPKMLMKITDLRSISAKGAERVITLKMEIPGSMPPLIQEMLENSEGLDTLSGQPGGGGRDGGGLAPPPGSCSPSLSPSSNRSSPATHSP
Outline: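 HepG2 transiently transfected with multiplex GAL4-UAS reporter units including a human RARa–GAL4 chimera; 24 h compound exposure. Reporter mRNA quantified by RT-PCR, 6-FAM labeling and capillary electrophoresis; gain of signal versus DMSO.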

[19] = target: human Retinoic Acid Receptor gamma (RARg), RARG (gene 5916) (UniProt P13631); test: ATG_RARg_TRANS: Attagene TRANS-FACTORIAL HepG2 Assay for human Retinoic Acid Receptor gamma (RARg) (AID 2283009; active = hit-call score of the fitted dose curve at least 0.9, where 1 is the maximum)
human Retinoic Acid Receptor gamma (RARg), RARG (gene 5916), sequence (P13631 whole entry, looked up, the tested form may be a part): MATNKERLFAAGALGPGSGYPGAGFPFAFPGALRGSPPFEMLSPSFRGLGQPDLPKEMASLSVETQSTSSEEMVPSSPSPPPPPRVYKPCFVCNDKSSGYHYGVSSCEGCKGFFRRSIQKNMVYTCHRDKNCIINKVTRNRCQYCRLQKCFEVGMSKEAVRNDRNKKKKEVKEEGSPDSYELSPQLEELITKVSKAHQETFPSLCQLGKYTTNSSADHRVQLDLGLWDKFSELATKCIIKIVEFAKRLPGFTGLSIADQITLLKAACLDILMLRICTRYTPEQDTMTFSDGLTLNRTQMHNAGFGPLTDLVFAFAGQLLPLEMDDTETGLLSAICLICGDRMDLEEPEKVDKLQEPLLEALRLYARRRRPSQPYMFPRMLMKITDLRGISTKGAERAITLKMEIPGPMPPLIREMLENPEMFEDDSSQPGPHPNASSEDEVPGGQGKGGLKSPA
Outline: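 Readout: reporter transcript levels via RT-PCR, 6-FAM primer-extension labelling, HpaI digestion and capillary electrophoresis. Cells: HepG2 carrying transfected RARg-GAL4 chimera plus UAS reporter set. Dosing 24 h; DMSO negative control.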

[20] = target: human RAR-related Orphan Receptor beta (RORb), RORB (gene 6096) (UniProt Q92753); test: ATG_RORb_TRANS: Attagene TRANS-FACTORIAL HepG2 Assay for human RAR-related Orphan Receptor beta (RORb) (AID 2283010; active = hit-call score of the fitted dose curve at least 0.9, where 1 is the maximum)
human RAR-related Orphan Receptor beta (RORb), RORB (gene 6096), sequence (Q92753 whole entry, looked up, the tested form may be a part): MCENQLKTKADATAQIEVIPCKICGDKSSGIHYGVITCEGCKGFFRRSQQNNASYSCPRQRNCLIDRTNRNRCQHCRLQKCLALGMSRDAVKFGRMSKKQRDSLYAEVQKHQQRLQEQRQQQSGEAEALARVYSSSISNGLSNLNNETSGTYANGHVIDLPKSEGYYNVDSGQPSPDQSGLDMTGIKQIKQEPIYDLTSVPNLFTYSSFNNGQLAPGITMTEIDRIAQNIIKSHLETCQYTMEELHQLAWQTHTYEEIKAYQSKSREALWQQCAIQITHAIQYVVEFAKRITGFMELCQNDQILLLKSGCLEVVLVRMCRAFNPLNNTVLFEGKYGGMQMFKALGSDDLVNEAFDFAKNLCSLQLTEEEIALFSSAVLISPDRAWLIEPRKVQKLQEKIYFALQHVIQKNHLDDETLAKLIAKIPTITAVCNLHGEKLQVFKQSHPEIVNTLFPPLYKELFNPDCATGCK
Outline: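 HepG2, transient MRTU transfection (GAL4-UAS reporters, exogenous NR-Gal4 chimeras); 24 h compound exposure; total RNA → RT-PCR → 6-FAM primer extension → HpaI digest → CE fluorescence. Positive direction vs DMSO baseline.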

Measured: AC50

CC(C)N1C(=O)c2ccccc2NS1(=O)=O
inactive: [1] | [2] | [3] | [4] | [6] | [7] | [8] | [9] | [10] | [11] | [12] | [13] | [14] | [15] | [16] | [17]
active: [5] 33 µM

CC(C)Nc1nc(Cl)nc(NC(C)C)n1
inactive: [1] | [2] | [3] | [5] | [6] | [7] | [8] | [9] | [10] | [13] | [14] | [15] | [16] | [17]

Clc1nc(Cl)nc(Nc2ccccc2Cl)n1
inactive: [1] | [2] | [3] | [4] | [6] | [7] | [8] | [9] | [10] | [14] | [18] | [15] | [17]
active: [5] 29.4 µM | [16] 9.95 µM

COCC(=O)N(c1c(C)cccc1C)C(C)C(=O)OC (stereo unspecified)
inactive: [1] | [2] | [3] | [6] | [7] | [8] | [9] | [10] | [12] | [14] | [18] | [15] | [16] | [17]
active: [5] 50 µM

CCOC(=O)C(C)OC(=O)c1cc(Oc2ccc(C(F)(F)F)cc2Cl)ccc1[N+](=O)[O-] (stereo unspecified)
active: [5] 17.2 µM | [9] 13.3 µM | [12] 1.57 µM | [16] 14.1 µM
inactive: [1] | [2] | [3] | [4] | [6] | [7] | [8] | [10] | [14] | [15] | [17] | [19]

Cc1cc(C)nc(Nc2ccccc2)n1
inactive: [1] | [2] | [3] | [4] | [7] | [8] | [9] | [10] | [12] | [13] | [14] | [18] | [15] | [16] | [17] | [20]
active: [5] 21.6 µM | [6] 12 µM

CC1(C)C(C=C(Cl)Cl)C1C(=O)OC(C#N)c1cccc(Oc2ccccc2)c1 (stereo unspecified)
inactive: [1] | [2] | [3] | [4] | [6] | [7] | [8] | [10] | [11] | [14] | [18] | [19] | [20]
active: [5] 0.723 µM | [9] 13.9 µM | [16] 17.9 µM | [17] 9.82 µM

O=c1n(Cl)c(=O)n(Cl)c(=O)n1Cl
inactive: [2] | [3] | [4] | [5] | [6] | [7] | [8] | [9] | [10] | [11] | [12] | [13] | [14] | [18] | [15] | [16] | [17] | [19] | [20]
